DAX1 inh-1 – DAX1 (NR0B1) inhibitors, primary screen, cell-based, HEK293, Gal4-DAX1, luciferase luminescence. hit rate 0.99% among 340,000. Nuclear receptor subfamily 0 group B member 1 (Homo sapiens), P51843. HEK293 Gal4-DAX1 luciferase reporter. inhibition, % at 6.75 µM;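 active = inhibition above the mean over all tested compounds plus 3 SD, cut at about 4.2% in these data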;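 also: 0% = DAX1-transfected cells with DMSO and 100% = empty-vector control cells with DMSO; inhibition shows as a rise in luminescence from relieved DAX1 repression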
Target sequence (P51843 207-470 limits assumed): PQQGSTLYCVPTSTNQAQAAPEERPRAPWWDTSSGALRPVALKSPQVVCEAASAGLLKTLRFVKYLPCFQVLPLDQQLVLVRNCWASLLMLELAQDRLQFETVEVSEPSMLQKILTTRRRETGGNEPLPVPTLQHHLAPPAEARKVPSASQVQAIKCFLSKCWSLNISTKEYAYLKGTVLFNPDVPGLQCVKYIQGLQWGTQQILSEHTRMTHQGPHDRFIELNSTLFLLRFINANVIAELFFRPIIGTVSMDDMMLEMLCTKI
hcDAF-12 act – H. contortus DAF-12 nuclear receptor activators, primary screen, cell-based, luminescence, HEK293, lit1-tk-luc reporter; HEK293 hcDAF-12 lit1-tk-luc reporter; 0% DMSO, 100% Δ7-dafachronic acid; activation, % at 6.8 µM; hit rate 1.4% among 370,000; AID 652067, 2013;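 active = activation above the mean of all tested compounds plus 3 SD, cut at about 5.5% in these data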;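 also: 100% = response to 3 µM Δ7-dafachronic acid high control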
DAX1 inh-2 – DAX1 (NR0B1) inhibitors on StAR promoter, primary screen, cell-based, luminescence, SF-1 (NR5A1), full-length DAX-1; HEK293T StAR-luciferase reporter, SF-1/DAX-1 repression relief; inhibition, % at 6.8 µM; hit rate 1.1% among 370,000; AID 652010, 2013;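 active = inhibition above the mean over all tested compounds plus 3 SD, cut at about 3.6% in these data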;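 also: 0% = DAX-1 cells with DMSO and 100% = cells lacking DAX-1 with DMSO; higher inhibition means more luminescence from relief of DAX-1 repression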
ssDAF-12 act – S. stercoralis DAF-12 nuclear receptor activators, primary screen, cell-based, luminescence, HEK293, GRIP1 co-expression, lit1-tk-luc. Nuclear hormone receptor DAF-12 (Strongyloides stercoralis). HEK293 ssDAF-12/GRIP1 lit1-tk-luc reporter; % of 3 µM dafachronic acid response. activation, % at 6.8 µM. hit rate 1% among 370,000. AID 652126, 2013;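 active = activation above the mean over all tested compounds plus 3 SD, cut at about 0.9% in these data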;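 also: 0% = DMSO-only wells and 100% = 3 µM delta7-dafachronic acid wells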
hgDAF12 agonist – H. glycines DAF-12 receptor agonists, primary screen, cell-based, luminescence, HEK293, GAL4 fusion, UAS-luciferase; Nuclear hormone receptor DAF-12 (Heterodera glycines), GAL4 fusion; HEK293 GAL4-hgDAF12 UAS-luciferase reporter, agonist luminescence; normalized to butyrate control; activation, % at 6.8 µM; hit rate 1.8% among 370,000;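 active = activation above a cutoff set at the mean of all screened compounds plus 3 SD, cut at about 10% in these data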;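 also: 0% = DMSO wells and 100% = sodium butyrate wells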
AHR activator – AHR activators, primary screen, cell-based, luminescence, luciferase reporter, human; AHR-responsive luciferase reporter cells; activation, % at 5 µM; hit rate 2.5% among 320,000; AID 2796, 2010; in the data active = activation above about 47%;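 also: 0% = vehicle wells and 100% = reference agonist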
* hit, by the source's call; x = not tested or not shown. Compounds with a hit are over-represented: about 5.7% of the library has one in this group of screens.

SMILES	DAX1 inh-1	hcDAF-12 act	DAX1 inh-2	ssDAF-12 act	hgDAF12 agonist	AHR activator
OCCOCCn1c(CCNc2nc(-c3ccc(Cl)cc3)cs2)nc2cc(Cl)c(Cl)cc21	-2	-1	0	-1	-1	59*
FC(F)(F)c1cccc(N2CCN(C3=Nc4ccccc4Sc4ccccc43)CC2)c1	x	-3	1	-1	3	x
COc1ccccc1NC(=O)c1nn(C)c(C(=O)Nc2ccccc2OC)c1[N+](=O)[O-]	1	-2	0	-1	-1	59*
FC(F)(F)c1nc2ccccc2nc1N/N=C\c1ccccc1	1	-1	0	-1	-2	40
CCCC(=O)Nc1cc(-c2nc3ncccc3o2)ccc1Cl	0	0	-1	0	3	75*
CCCCN1C(=O)C(=O)N(CC(=O)Nc2ccc(OC(F)(F)F)cc2)C1=O	1	1	-1	-1	0	1
COC(=O)c1cnn(-c2ccccc2)c1C(OC)OC	4.5*	0	0	-1	1	0
COc1ccc(OCC(=O)N/N=C2\CCCc3ccccc32)cc1	-1	3	0	1.0*	-3	32
Cc1ccc(Nc2ncccc2C(=O)O)cc1C	1	3	2	-1	4	9
Cc1cc(=O)c2c(ccc3c(=O)cc(C)[nH]c32)[nH]1	x	0	1	-1	-2	x
COc1cc(-c2cc(=O)c3ccccc3o2)ccc1O	2	3	3	-1	10	77*
COc1cc(/C=C/CO)ccc1O[C@@H]1O[C@H](CO)[C@@H](O)[C@H](O)[C@H]1O	4.7*	1	1	-1	-2	0
O=C(N/N=C/c1cccs1)c1ccc2ncccc2c1	1	1	0	-1	2	5
CCOc1ccccc1NC(=O)COC(=O)C(Cc1ccccc1)NC(=O)c1ccco1 (configuration not stated)	0	-1	-1	-1	1	2
O=C(O)CN1C(=O)C2(OCCO2)c2cc(Br)ccc21	5.2*	-1	0	-1	2	2
C/C(Cn1cnc([N+](=O)[O-])n1)=N\NC(=O)c1ccc(F)cc1	-2	-1	1	-1	4	28
Cc1ccc2oc(=O)c3cc(C(=O)NCc4ccco4)sc3c2c1	6.1*	2	-1	-2	-2	-1
COc1ccccc1Cc1c(C2CCCCC2)nc2c(C)cc(Br)cn12	x	0	-1	-1	-1	x
COc1ccc(NC(C)=O)cc1S(=O)(=O)Nc1ccccc1C(=O)N1CCCC1	1	1	1	-1	2	-1
CCOC(=O)/C=C1/N(C)c2ccccc2C1(C)C	6.1*	-1	1	-1	0	-1
Cc1ccc(CSCC(=O)Nc2ccc(F)cc2)cc1	0	0	0	0	2	68*
CC(c1nnc(SCC(=O)N(C)C2CCS(=O)(=O)C2)n1-c1ccccc1)N(C)C (configuration not stated)	0	-1	3.7*	-1	1	-1
O=C(CSc1nnnn1CCCO)Nc1ccc2c(c1)OCO2	1	-1	0	-1	-1	55*
Cn1ncc([N+](=O)[O-])c1C(=O)Nc1ccccc1C(=O)O	-1	1	0	-1	-3	1
COc1ccc(CNC(=O)c2cnn3c(C(F)F)cc(C)nc23)cc1OC	0	-1	-2	-1	-5	52*
SMILES	DAX1 inh-1	hcDAF-12 act	DAX1 inh-2	ssDAF-12 act	hgDAF12 agonist	AHR activator
Cc1ccc(O)c(NC(=O)c2onc(C)c2Cl)c1	3	6.0*	0	1.8*	4	72*
CCOC(=O)N1CCN(C(=O)c2ccc3c(Cl)c4c(nc3c2)CCCC4)CC1	0	-1	0	-1	0	12
O=C(NNC(=O)c1ccccc1OCc1ccc(F)cc1)c1ccncc1	0	0	0	-1	-2	7
CN(CC(=O)Nc1ccc(Cl)c(Cl)c1)CC(=O)N1CCc2ccccc21	0	0	0	0	2	x
COC(=O)C1=CN(c2ccc3c(c2)OCO3)C(N)=C(C#N)C1c1cccc(F)c1 (configuration not stated)	x	1	-3	-1	3	x
C=CCOC(=O)/C(=C/c1cccc2ccccc12)NC(=O)c1ccccc1	4.3*	0	0	-1	3	13
CCOc1ccc2nc(NC(=O)CCn3cccc3)sc2c1	0	1	0	-1	5	59*
CSc1cccc(NC(=S)N2CCCN(Cc3ccccc3F)C2)c1	-2	-1	-1	-1	2	0
COc1ccc(CCn2cnc3nc4ccc(Cl)cc4cc3c2=O)cc1OC	x	6	-1	0	-2	x
Cc1nnc(NC(=O)CSc2nnc(C)n2Cc2ccccc2)s1	0	-2	0	-1	-1	3
Cc1cccc(NC(=S)N2CCN(c3ccccc3)CC2)c1	x	-2	0	-2	-1	-1
COc1ccc(-c2sc3ccc(N4CCOCC4)cc3c2C#CCCO)cc1	-1	0	-1	-1	1	97*
CCOc1ccc(NC(=O)c2cccc(NC(C)=O)c2)cc1S(=O)(=O)N1CCCC1	-1	-2	-2	-2	-2	x
COc1c2c(nc3occc13)C(CC=C(C)C)(OC)C(OC(C)=O)CC2 (configuration not stated)	0	-1	0	-2	-3	73*
CCOC(=O)N1CCN(C(=O)C[C@H]2C[C@@]3(C(=O)OC)C(=C[C@H](C(C)(C)C)O[C@@H]3C)N(Cc3ccc4c(c3)OCO4)C2=O)CC1	x	-1	0	-1	-2	x
CCCCNC(=O)Cn1cnc([N+](=O)[O-])n1	4.8*	0	-1	-1	-2	0
CN1CCCCC(NC(=O)c2ccccc2)C1=O (configuration not stated)	x	0	0	-1	1	x
